This is an account of results in PubChem BioAssay (NCATS).

Records with an inconclusive call do not appear. Calls of active or inactive are those of the source. Calls follow the shape of the dose curve; as a rule, active = well fitted curve in the direction sought with a large enough effect; inconclusive = small, poorly fitted or top-dose-only effect, or another doubt; inactive = no such curve, though single readings can be large; an effect the other way counts as inactive or inconclusive.

Assay [1] in a line: S16 Schwann cell viability assay (CellTiter-Glo assay) (AID 624031).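 Also: cellular ATP luminescence as a viability measure; nearly all actives have a fitted effect of over 70% in size.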 In a few lines:
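Native S16 Schwann cells (rat), serum-containing medium, overnight attachment then 24 h drug exposure at 37 °C/5% CO2. CellTiter-Glo ATP signal; normalized to cell-free and vehicle wells.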

Another assay has as its system 3D7. Nature of the assay: qHTS profiling for inhibitors of Plasmodium falciparum proliferation (AID 504749). Also: nearly all actives have a fitted effect of over 60% in size. Also: potency is read from the fitted curve at half-maximal effect. To be noted: P. falciparum in erythrocytes, SYBR Green DNA, 72 h; series mostly up to 28.7 µM. The method in brief:
(§1)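 In a 72 h erythrocytic culture (37 C, humidified, 5% CO2) at 2.5% hematocrit and 0.3% starting parasitemia, compounds were tested; SYBR Green I in detergent lysis buffer stained parasite DNA overnight.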
A general note: In qHTS, concentration-response curves come from the screen itself.

For a further assay, the system named is CP185. Described as above. As to conditions: P. falciparum in erythrocytes, SYBR Green DNA, 72 h; series mostly up to 28.7 µM. In a few lines: as §1
Another assay has as its system CP203. The assay is described as above. To be noted: P. falciparum in erythrocytes, SYBR Green DNA, 72 h; series mostly up to 28.7 µM. In a few lines: as §1
The next assay has as its system CP211. Described as above. As to conditions: P. falciparum in erythrocytes, SYBR Green DNA, 72 h; series mostly up to 28.7 µM. The method in brief:
as §1

The subject of a further assay is CP217. Described as above. As to conditions: P. falciparum in erythrocytes, SYBR Green DNA, 72 h; series mostly up to 28.7 µM. In a few lines:
as §1

Another assay relates to CP250. The assay is described as above. As to conditions: P. falciparum in erythrocytes, SYBR Green DNA, 72 h; series mostly up to 28.7 µM. The method in brief: as §1
The next assay deals with CP252. The assay is described as above. As to conditions: P. falciparum in erythrocytes, SYBR Green DNA, 72 h; series mostly up to 28.7 µM. The method in brief: as §1
A further assay has as its system CP256. Described as above. To be noted: P. falciparum in erythrocytes, SYBR Green DNA, 72 h; series mostly up to 28.7 µM. The method in brief: as §1
The next assay has as its system CP262. The description is as above. As to conditions: P. falciparum in erythrocytes, SYBR Green DNA, 72 h; series mostly up to 28.7 µM. The method in brief:
as §1

In a further assay the test system is CP265. Described as above. To be noted: P. falciparum in erythrocytes, SYBR Green DNA, 72 h; series mostly up to 28.7 µM. In a few lines:
as §1

For the next assay, the system named is CP291. Described as above. To be noted: P. falciparum in erythrocytes, SYBR Green DNA, 72 h; series mostly up to 28.7 µM. In a few lines:
as §1

Another assay concerns CP305. Described as above. To be noted: P. falciparum in erythrocytes, SYBR Green DNA, 72 h; series mostly up to 28.7 µM. The method in brief:
as §1

The next assay deals with CP315. Described as above. As to conditions: P. falciparum in erythrocytes, SYBR Green DNA, 72 h; series mostly up to 28.7 µM. In a few lines: as §1
The test system of a further assay is CP335. The description is as above. As to conditions: P. falciparum in erythrocytes, SYBR Green DNA, 72 h; series mostly up to 28.7 µM. In a few lines: as §1
Another assay relates to ECU. The description is as above. As to conditions: P. falciparum in erythrocytes, SYBR Green DNA, 72 h; series mostly up to 28.7 µM. The method in brief:
as §1

The subject of the next assay is HB3. Described as above. To be noted: P. falciparum in erythrocytes, SYBR Green DNA, 72 h; series mostly up to 28.7 µM. The method in brief:
as §1

Another assay deals with N140. The description is as above. To be noted: P. falciparum in erythrocytes, SYBR Green DNA, 72 h; series mostly up to 28.7 µM. The method in brief: as §1
Another assay relates to PC15. The assay is described as above. To be noted: P. falciparum in erythrocytes, SYBR Green DNA, 72 h; series mostly up to 28.7 µM. The method in brief:
as §1

The next assay relates to TAB113. Described as above. To be noted: P. falciparum in erythrocytes, SYBR Green DNA, 72 h; series mostly up to 28.7 µM. The method in brief: as §1

For `OC[C@@H](O)[C@H]1O[C@@H]2OC(C(Cl)(Cl)Cl)O[C@H]2[C@H]1O` (stereo partly drawn), the Potency entry (in assay [1]; in the assay with 3D7; with CP185; in the assay with CP203; in the assay on CP211; with CP217) was “inactive” throughout. The Potency entry in the assay with CP250, in the assay on CP252, in the assay with CP256, in the assay on CP262, with CP265 and with CP291 was “inactive” each time. Further, the Potency entry with CP305, in the assay with CP315, in the assay with CP335, with ECU, in the assay on HB3 and in the assay on N140 was “inactive” each time. The Potency entry in the assay with PC15 and in the assay on TAB113 was “inactive” throughout.
Turning to `C[C@]12C=CC(=O)C=C1CC[C@@H]1C2CC[C@]2(C)OC(=O)CCC12` (stereo partly drawn), the Potency result (in assay [1]; with 3D7; with CP185; in the assay with CP203; in the assay on CP211; in the assay on CP217) was “inactive” throughout. In addition, the Potency result with CP250, with CP252, in the assay on CP256, in the assay on CP262, with CP265 and in the assay with CP291 was “inactive” in each case. Also, the Potency entry in the assay on CP305, in the assay with CP315, with CP335, in the assay with ECU, in the assay on HB3 and with N140 was “inactive” in each case. Further, the Potency entry with PC15 and in the assay with TAB113 was “inactive” throughout.
`C[C@@H]1CC[C@H]2[C@@H](C)C(=O)O[C@@H]3OC4(C)CC[C@@H]1C32OO4` (stereo partly drawn): the Potency in the assay on 3D7 was 7.9 nM (active); in the assay on CP185, 8.9 nM (active); in the assay on CP203 it was 13.5 nM (active); in the assay with CP211 it was 16.9 nM (active); with CP217 it was 10 nM (active); in the assay on CP250, 14.1 nM (active). Moreover, the Potency in the assay with CP252 is 10 nM (active); with CP256, 10 nM (active); with CP262, 13.5 nM (active); with CP265, 7.9 nM (active); in the assay with CP291, 10.7 nM (active); in the assay on CP305, 13.5 nM (active). Also, the Potency was 23.9 nM (active) in the assay on CP315; 6.7 nM (active) in the assay on CP335; 5.6 nM (active) in the assay on ECU; 8.9 nM (active) in the assay with HB3; 5.6 nM (active) in the assay on N140; 10 nM (active) with PC15. Moreover, the Potency in the assay with TAB113 is 5.6 nM (active).
As for `CCCCCc1cc(O)c2c(c1)OC(C)(C)C1CC=C(C)CC21` (stereo not drawn), the Potency with 3D7 was 2820 nM (active); with CP185 it was 6310 nM (active); in the assay on CP203, 2130 nM (active); with CP211, 5360 nM (active); in the assay on CP217, 2240 nM (active); with CP250, 7080 nM (active). Also, the Potency in the assay on CP252 is 3160 nM (active); in the assay with CP256, 11200 nM (active); with CP262 it was 4260 nM (active); in the assay with CP265, 3550 nM (active); with CP291 it was 6750 nM (active); with CP305, 12000 nM (active). In addition, the Potency with CP315 is 4260 nM (active); in the assay on CP335, 3380 nM (active); with ECU, 2000 nM (active); with HB3 it was 5010 nM (active); with N140, 1120 nM (active); with PC15, 5010 nM (active). Moreover, in the assay on TAB113, the Potency was 2000 nM (active).
With `CC1(C)[C@@H](C=C(Cl)Cl)[C@@H]1C(=O)OCc1c(F)c(F)cc(F)c1F`, the Potency result (in [1]; with 3D7; in the assay on CP185; in the assay on CP203; with CP211; in the assay on CP217) was “inactive” in each case. In addition, the Potency result with CP250, with CP252, in the assay on CP256, with CP262, in the assay on CP265 and in the assay with CP291 was “inactive” throughout. For the same compound, the Potency result with CP305, with CP315, with CP335, in the assay with ECU, in the assay on HB3 and in the assay on N140 was “inactive” each time. Moreover, the Potency result in the assay on PC15 and in the assay with TAB113 was “inactive” throughout.
Regarding `C[C@H](N)Cc1ccccc1`, the Potency result (in [1]; in the assay with 3D7; in the assay with CP185; in the assay on CP203; in the assay with CP211; in the assay with CP217) was “inactive” throughout. The Potency result in the assay on CP250, in the assay with CP252, in the assay with CP256, in the assay on CP262, with CP265 and with CP291 was “inactive” each time. For the same compound, the Potency entry in the assay with CP305, with CP315, with CP335, in the assay on ECU, with HB3 and with N140 was “inactive” each time. The Potency entry with PC15 and with TAB113 was “inactive” throughout.
